Sampled rows, rich in hits. Any-hit rate of the full collection: about 2.8%.
CBFb-RUNX1 inh = CBF-beta/RUNX1 interaction disruption; AID 1477; Potency, µM (series often up to 59.8 µM), inactives show at the top dose activity, negative = inhibition, actives largely listed as inhibitors; 230,000 tested, under 10 active; AlphaScreen CBFb-His/RUNX1-biotin binding, biochemical; Q01196+Q13951; further: % of control where 0% means no effect
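His-tagged CBF-beta and biotinylated RUNX1 (30 nM each) were premixed 20 min at room temperature, exposed to compound for 15 min, then given nickel-chelate and streptavidin AlphaScreen beads (50 ng each). After 90 min, AlphaScreen signal was read.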
PTHR1 ag = PTHR1 (human) receptor agonism. HEK293 GP2 PTHR1 cells, GloSensor cAMP luminescence, 1 h. 0.075% of 410,000 active. Potency, µM (top dose mostly 115 µM), for the others: top-dose activation, actives largely listed as activators. Q03431; further: potency means the concentration at half of the fitted maximal effect; nearly all actives have a fitted effect of over 55% in size
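HEK-293-derived GP2 cells expressing PTHR1 and a GloSensor cAMP reporter, 3,000/well, plated overnight, given luciferin plus IBMX (each 0.5 mM as added) for 1 h at 37 °C, then compound for 1 h at 37 °C. Luminescence was read after 15 min at room temperature.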
DRD3 antagonist = antagonists of human D3 dopamine receptor. 2.5% of 360,000 active. max response, negative = inhibition, %. D3R cells, DiscoveRx beta-arrestin luminescence, antagonist mode; stronger effect = lower value; in the data active means max response below about -50%; inconclusive means no clear call, values can overlap the other calls; further: on the % scale 0 is the no-effect control and ±100 the full control effect
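Cells expressing the human receptor were seeded at 1500 cells/well, incubated overnight at 37 degrees C in 5% CO2, then exposed to library compounds with dopamine controls for 90 minutes at 37 degrees C before luminescent detection.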
D3 ag = D3 dopamine receptor (human) agonism | P35462 | D3R DiscoveRx beta-arrestin cells, luminescence, 90 min | max activation, % | 0.58% of 410,000 active | AID 652048; in the data active means max activation above about 30%; further: 0% is about no effect
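Cells at 1500/well, incubated overnight, then treated with pinned compounds (dopamine as control) for 90 min at 37 degrees C. DiscoveRx reagent added for 30 - 60 minutes at room temperature; luminescence read.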
MBNL1 CUG block = inhibitors of human MBNL1 binding to CUG repeat RNA. 0.036% of 280,000 active. Potency, µM (highest dose often 57.5 µM), inactives show at the top dose activity change, negative = inhibition, hits mostly inhibitors. AID 2675. TR-FRET MBNL1-His/biotin-(CUG)12 binding, 665/545 ratio. Q9NR56; active means well fitted inhibition curve with a large enough effect in the signal ratio, with a control signal flat, not every such curve was filed as active; inconclusive means small, poorly fitted or top-dose-only effect, or effect the other way, or a change in a side signal; inactive means no such curve, though single readings can be large or run the other way; the % refers to the signal ratio; further: potency means the concentration at half of the fitted maximal effect; on the % scale 0 is the no-effect control and ±100 the full control effect
Target sequence (Q9NR56 whole entry, looked up): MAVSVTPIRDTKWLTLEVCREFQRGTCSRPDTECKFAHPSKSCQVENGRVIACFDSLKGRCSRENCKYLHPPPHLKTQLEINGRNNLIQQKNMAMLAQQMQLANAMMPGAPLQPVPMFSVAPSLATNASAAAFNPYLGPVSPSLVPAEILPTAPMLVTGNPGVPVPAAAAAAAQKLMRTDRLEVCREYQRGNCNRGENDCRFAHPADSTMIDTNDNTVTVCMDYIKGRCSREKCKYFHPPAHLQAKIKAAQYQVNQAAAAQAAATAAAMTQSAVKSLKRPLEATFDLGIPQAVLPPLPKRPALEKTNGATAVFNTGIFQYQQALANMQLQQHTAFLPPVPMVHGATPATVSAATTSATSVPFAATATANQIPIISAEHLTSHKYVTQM
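Inhibition of protein-RNA binding appears as loss of TR-FRET between terbium anti-His antibody on MBNL1-His and streptavidin-XL665 on biotin-(CUG)12. Activity is normalized to buffer-only and uninhibited-complex controls.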
a7 integrin act = integrin-mediated muscular dystrophy alleviation activation. alpha7betagal myoblasts, beta-gal FDG fluorescence, 48 h. Potency, µM (titrated, usually from 38.3 µM), for the others: at the highest dose activation, hits mostly activators. 0.064% of 350,000 active. AID 624291;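 further: potency means the concentration at half of the fitted maximal effect; 100% = response of the positive control SU9516; nearly all actives have a fitted effect of over 60% in size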
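alpha7betagal+/- myoblasts (passage 13, 250/well) treated 48 h at 37C with compounds at 1:260 dilution of DMSO stock. Lysed, then beta-galactosidase activity read as FDG fluorescence (ex 480/em 540) after 30 min, with pre-read for autofluorescence.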
* marks the source's active call; other numbers are inactive results; i = inactive; ? = inconclusive; / = no result shown; [ ] = another dose, or the depositor's remark. Unless noted, the call rests on the fitted dose curve; in most records, active means well fitted curve in the direction sought with a large enough effect; inconclusive means small, poorly fitted or top-dose-only effect, or another doubt; inactive means no such curve, though single readings can be large; an effect the other way counts as inactive or inconclusive.

SMILES	CBFb-RUNX1 inh	PTHR1 ag	DRD3 antagonist	D3 ag	MBNL1 CUG block	a7 integrin act
Oc1ccc(N=Nc2ccccc2C(F)(F)F)c2cccnc12	/	-21%	-124*	-17	3%	-33%
Oc1ccccc1N=Nc1nc(-c2ccccc2)c(-c2ccccc2)[nH]1	/	-64%	-72*	-37	?	1%
O=C1C=CC(=O)C2=C1C1c3ccccc3C2c2ccccc21	-14%	/	/	/	/	/
CCN1CCCC1CNC(=O)c1ccc2c(c1)N(Cc1ccccc1F)C(=O)c1ccccc1S2(=O)=O (stereo not drawn)	/	i	13	-13	-8%	-34%
COc1ccc(NC(=S)Nc2ccccc2)cc1	9%	i	4	6	-2%	-32%
CC1(C)CC[C@]2(C(=O)O[C@@H]3O[C@H](CO)[C@@H](O)[C@H](O)[C@H]3O)CC[C@]3(C)C(=CCC4[C@@]5(C)CC[C@H](O[C@@H]6O[C@H](C(=O)O)[C@@H](O[C@H]7OC[C@@H](O)[C@@H](O)[C@@H]7O)[C@H](O)[C@H]6O)C(C)(C)C5CC[C@]43C)[C@@H]2C1 (stereo partly drawn)	/	-23%	21	1	/	3%
CCn1ccnc1CNCc1ccc(OCC(O)CN(C)Cc2ccccc2)cc1 (stereo not drawn)	0%	i	-59*	-6	-8%	-40%
CCCCn1nnnc1C(CC)N1CCN(C/C=C/c2ccccc2)CC1 (stereo not drawn)	/	1%	-68*	-16	/	/
COc1ccc(O)c(CN2CCN(C/C=C/c3ccccc3)CC2)c1	-14%	-1%[57.5 µM]	-76*	-24	3%	-6%[7.66 µM]
COc1ccc(N2CC(C(=O)N/N=C/c3cc([N+](=O)[O-])ccc3O)CC2=O)cc1 (stereo not drawn)	/	-12%	-52*	-2	16%	16%
COCCn1c(SCC(=O)N2CCCCC2)nc2ccccc2c1=O	-3%	i	-27	-14	6%	-2%
Cc1ccccc1OCCC(=O)Nc1ccc(S(=O)(=O)N2CCCC2)cc1	/	i	-87*	-19	/	-10%
COc1ccc(CNC(=O)C2CCC(=O)N(CCCN3CCCC3=O)C2)c(OC)c1 (stereo not drawn)	/	i	19	33*	0%	20%
Cc1cc(C(=O)CSc2nncs2)c(C)n1-c1c(C)n(C)n(-c2ccccc2)c1=O	6%	i	-95*	7	-4%	-15%
COc1ccc([N+](=O)[O-])c2c1CCN2C(=O)CC[C@H](N)C(=O)O	21%[21.7 µM]	/	/	/	/	/
Cc1ccc(S(=O)(=O)NCCc2ccncc2)cc1[N+](=O)[O-]	/	-3%	-5	-5	32%	-28%
O=C(Nc1cccc(Br)c1)c1ccc(CN2CCc3ccccc3C2)cc1	/	-79%	-56*	-16	-13%	-26%
CC(C)(CNC(=O)c1ccccc1NS(C)(=O)=O)N1CCCCC1	/	7%	-58*	-21	-8%	-129%
COc1cc(/C=C(\NC(C)=O)C(=O)N2CCCCC2)ccc1OC(C)=O	/	i	8	1	-8%	4%
O=C(NCc1cccs1)c1ccc2c(c1)N(Cc1ccccc1Cl)C(=O)c1ccccc1S2	/	-34%	/	0	/	/
COCCNC(=O)C1CCCN(C(=O)c2sc(-c3ccccc3)nc2C)CC1 (stereo not drawn)	/	i	16	2	/	/
Nc1nc(Cl)nc2c1ncn2[C@H]1C[C@H](O)[C@@H](CO)O1	20%	i	-80*	14	-1%	/
COC(=O)N/N=C/c1cc(N=Nc2ccccc2Cl)ccc1O	-14%	-2%	-91*	-22	-8%	-25%
O=C(NCc1cnn(-c2ccccc2)c1)C1CCC(=O)N(C2CC2)C1 (stereo not drawn)	/	-36%	6	6	-1%	-15%
CC(=O)Nc1ccc(Nc2nc3c(S(=O)(=O)c4cccc(Cl)c4)nnn3c3ccsc23)cc1	/	-19%	/	1	/	/
SMILES	CBFb-RUNX1 inh	PTHR1 ag	DRD3 antagonist	D3 ag	MBNL1 CUG block	a7 integrin act
Cc1c(Cl)cccc1N=Cc1ccc([N+](=O)[O-])s1	-14%	-12%[57.5 µM]	-51*	-29	12%	-13%
Cc1ccc(NC(=S)NCCc2ccccc2)c(C)c1	-3%	i	2	5	/	6%
CCOc1ccc(CN2CCN(Cc3cc4c(cc3Cl)OCO4)CC2CCO)cc1 (stereo not drawn)	-5%	i	-64*	-40	-6%	-21%
Cc1cccc(NC(=O)Cc2nc(-c3c[nH]c(C(=O)N4CCCC4)c3)cs2)c1	/	-31%	46	52*	/	-35%
CC(=O)c1cccc(NC(=O)Cn2cc(C(=O)c3cccc(Cl)c3)c(=O)c3ccc(C)nc32)c1	/	-3%	/	1	/	/
CCCn1c(N2CCN(CC(=O)NCc3cccs3)CC2)nc2ccccc21	7%	-2%	-67*	-3	-5%	-5%
COc1ccc(CSc2nc(C)cc(=O)[nH]2)cc1Br	4%	-20%	-84*	-11	-1%	6%
COc1cc(NC(=O)Cn2c(=O)ccc3cc(S(=O)(=O)N4CCCC4)ccc32)cc(OC)c1	/	-26%	/	3	/	/
CC(C)COc1ccccc1C1CC(=O)Nc2cc3c(cc21)OCO3 (stereo not drawn)	/	-33%	/	-2	/	/
O=C(c1cccnc1)N1C2CCC1CC(O)(c1ccc(F)cc1)C2 (stereo not drawn)	0%	i	-57*	-28	2%	-4%
Cc1cc(-n2c(SCC(=O)NCc3ccccc3)nc3ccsc3c2=O)ccc1Cl	/	i	/	3	/	/
CC(OCC(O)CN(C)CCOc1ccccc1)c1ccc(Cl)cc1 (stereo not drawn)	11%	-47%[57.5 µM]	-69*	-5	8%	-29%
Cc1oc(-c2ccccc2F)nc1CN1CCC(C(=O)NCc2cccs2)CC1	1%	-5%[57.5 µM]	-52*	-1	-9%	0%
CCCn1nnnc1NC(=O)COc1ccc(CC)cc1	?	i	4	-1	/	13%
COc1ccc([N+](=O)[O-])cc1NC(=S)NC(NC(C)=O)C(Cl)(Cl)Cl (stereo not drawn)	8%	i	0	-26	31%	-12%
Cc1cc(SCC(=O)c2cccs2)nc2ccccc12	-4%	i	-3	-2	16%	0%
Cc1cc(C)cc(N(CC(=O)Nc2c(C)cc(C)cc2C)S(=O)(=O)c2c(C)nn(C)c2C)c1	/	i	/	78*	/	/
CC(=O)Oc1c(C)c2c3c(c1OC(C)=O)[C@@H](C)CC[C@@H]3[C@@H](C)C[C@H]2C=C(C)C	/	i	5	43*	/	0%
CCCOc1ccc(C2c3c(oc4ccccc4c3=O)C(=O)N2c2nc(C)c(C(=O)OCC)s2)cc1 (stereo not drawn)	/	i	/	8	/	/

Assay outcomes from PubChem.
